Assay results reported in PubChem BioAssay AID624330 (Southern Research Specialized Biocontainment Screening …, 2012).
In all, about 340,000 compounds went through this assay and about 2,100 (0.62%) were called active.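 Rule for the calls: active = first-screen hits whose inhibition reached a set limit at any dose in the follow-up dose series; inconclusive = inhibition above the set first-screen limit but never retested; inactive = the rest.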 These entries were drawn from the full list. Measured potencies and affinities stand elsewhere.

Biological target: Rac GTPase-activating protein 1 (Homo sapiens) (UniProt Q9H0H5)
Sequence (Q9H0H5 whole entry, looked up): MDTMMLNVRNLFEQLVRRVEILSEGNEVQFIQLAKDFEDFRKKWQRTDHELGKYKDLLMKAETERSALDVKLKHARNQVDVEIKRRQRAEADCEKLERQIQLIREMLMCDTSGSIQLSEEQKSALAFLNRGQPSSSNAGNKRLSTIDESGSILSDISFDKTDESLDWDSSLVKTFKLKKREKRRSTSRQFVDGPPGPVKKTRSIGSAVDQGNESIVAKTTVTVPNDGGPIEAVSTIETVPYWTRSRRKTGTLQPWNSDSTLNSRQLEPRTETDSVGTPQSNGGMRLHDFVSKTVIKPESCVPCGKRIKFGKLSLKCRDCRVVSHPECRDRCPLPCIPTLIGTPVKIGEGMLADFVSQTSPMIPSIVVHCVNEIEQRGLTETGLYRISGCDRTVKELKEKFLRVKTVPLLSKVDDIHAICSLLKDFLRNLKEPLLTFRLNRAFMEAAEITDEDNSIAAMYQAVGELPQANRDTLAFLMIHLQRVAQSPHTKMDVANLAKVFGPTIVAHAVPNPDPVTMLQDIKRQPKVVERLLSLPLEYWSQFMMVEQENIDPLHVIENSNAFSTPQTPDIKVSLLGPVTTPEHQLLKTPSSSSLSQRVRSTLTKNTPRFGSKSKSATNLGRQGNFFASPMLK
Assay: MgcRacGAP GTPase-activating activity inhibitors, confirmation, biochemical, ADP Hunter fluorescence, primary and confirmatory (AID 624330);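 note: fluorescence reports GDP produced by GAP-driven GTP hydrolysis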
Details: MgcRacGAP-stimulated Rac1 GTP hydrolysis, at 30 µM, active compounds read high, GST-tagged Rac1 F28L mutant substrate

inhibition, inactive:
COC(=O)c1ccc(Sc2ccccc2NS(=O)(=O)c2ccc(OC)cc2)nc1 7.44%, CC1(c2nnc(-c3cccc(Cl)c3)o2)CC(c2ccccc2F)=NO1 (centres undefined) 5.14%, CCn1nc(C)c(/C=N/NC(=O)c2ccoc2C)c1C 1.28%, O=C1CC(/C=C/c2ccccn2)=Nc2ccccc2N1 -8.85%, O=C(O)c1cc(N/N=C/c2cccc3ccccc23)ccc1Cl 11.3%, O=C(O)c1cc(N/N=C/c2ccc(-c3ccccc3)cc2)ccc1Cl 5.89%, CC(C)n1cc(/C=N/Nc2ccc(C(=O)O)cc2)c2ccccc21 24.1%, COc1ccc2ccccc2c1/C=N/Nc1ccc(Cl)c(C(=O)O)c1 17.1%, CC(C)CC1NC(=O)c2cc3ccccc3cc2-n2c1nc1ccc(Cl)cc1c2=O (centres undefined) 6.29%, COCCCNC(=S)NC1CC2CCCC(C1)N2Cc1ccco1 (centres undefined) 13.1%, COc1ccccc1NS(=O)(=O)c1cc(N)ccc1N1CCCCC1 5.74%, Nc1ccc(N2CCCCC2)c(S(=O)(=O)Nc2ccc(Cl)cc2)c1 3.13%, COc1ccccc1NS(=O)(=O)c1cc(N)ccc1N1CCOCC1 16.4%, O=C(Nc1ccc(N2CCCC2)c(S(=O)(=O)Nc2cccc(C(F)(F)F)c2)c1)c1cccs1 7.15%, O=C(NNC(=O)c1cc2ccccc2cc1O)c1cccs1 3.14%, Cc1cccc(N2CCN(C(=O)C3CCC(=O)N(Cc4ccccc4F)C3)CC2)c1C (centres undefined) -9.79%, CCn1cc(/C=C(\NC(=O)c2ccccc2)C(=O)N2CCOCC2)c2ccccc21 9.74%, Nc1no[n+]([O-])c1-c1ccccc1 7.71%, CCCC(=O)Nc1cc(-c2nc3ncccc3o2)ccc1Cl 6.17%, NC(=S)N/N=C/c1cn(CCC(=O)O)nc1-c1cccc(Br)c1 12.2%, O=C(O)CCn1cc(/C=C2\NC(=S)N(c3ccccc3)C2=O)c(-c2ccc(Br)cc2)n1 0.36%, O=C(O)CCn1cc(/C=C2/NC(=S)N(c3ccccc3)C2=O)c(-c2ccccc2)n1 7.18%, O=C(O)CCn1cc(C(=O)O)c(-c2ccccc2)n1 9.41%, Cc1ccc(-c2nn(CCC(=O)O)cc2/C=C\C(=O)c2ccc(Br)cc2)cc1 -9.64%, O=Cc1cn(CCC(=O)O)nc1-c1cccc(Br)c1 -0.73%, Cc1ccc(C2=NN3C(=O)c4ccccc4C3C2)cc1 (centres undefined) -20.3%, COCCC(=O)N1CCCC(C(=O)c2ccccc2SC)C1 (centres undefined) 1.95%, COc1ccc(-n2nnnc2SCC(=O)Nc2cccc(O)c2)cc1 8.11%, CCOC(=O)C1(Cc2cccc(OC)c2)CCN(Cc2cccc3cnccc23)CC1 -0.92%, O=C(C=Cc1ccco1)N1CCOCC1 8.8%, CN(C)c1ccc(C=C2C=C(c3ccccc3)OC2=O)cc1 -3.66%, Cc1ccc(C=C2C=C(c3ccccc3)OC2=O)cc1 11.5%, NC(=S)Cc1ccccc1Cl 8.51%, O=C(O)c1ccc(O)cc1O 6.35%, OC(CCN1CCCCC1)(c1ccccc1)C1C[C@@H]2C=C[C@H]1C2 (some centres undefined) 0.59%, CCc1cc(-c2n[nH]c(C)c2-c2nc3ccccc3n2C)c(O)c(CN2CCN(C)CC2)c1O 1.55%, CCCCn1c(=O)c(CCC(=O)O)nc2ccccc21 -3.87%, CCc1cc2c(=O)c(-c3nc4ccccc4n3C)c(COCC(=O)O)oc2cc1O 3.02%, CCN(CC)Cc1c(O)ccc2cc(-c3nc4ccccc4n3C)c(=O)oc12 2.29%, CCOC(=O)C1CCCN(C(=O)c2ccccc2[N+](=O)[O-])C1 (centres undefined) 3.25%, CCCCC/C=C/C1=CC(=O)C[C@H](c2ccc3c(c2)OCO3)C1 5.09%, CN(Cc1ccno1)Cc1cn(Cc2ccccc2)nc1-c1ccc2c(c1)OCO2 9.52%, COc1ccc(CCNC(=O)COC(=O)C2COc3ccccc3O2)cc1 (centres undefined) 2.96%, CC(=O)N1CCN(S(=O)(=O)c2cccc(C(=O)NCCc3ccc(Cl)cc3)c2)CC1 5.57%, CCOc1ccc(Oc2ccccc2NC(=O)C2=COCCO2)cc1 -5.82%, OCCCNc1c2ccccc2nc2ccccc12 9.86%, OCCCNCc1cccc2ccccc12 -2.77%, COCCCNC(=O)C[C@H]1C[C@H](C(=O)N(C(C)C)C(C)C)[C@@]2(C)c3[nH]c4ccc(Cl)cc4c3CCN2C1=O 4.5%, Cc1ccc(S(=O)(=O)NNC(=O)CCC(=O)Nc2ccccc2Cl)cc1 7.64%, C(/CCc1ccccc1)=N\n1cnnc1 8.49%, Cc1ccc(C=C2C(=O)c3ccccc3C2=O)o1 8.39%, O=C(O)c1ccc2c(c1)C(=O)/C(=C/c1ccccc1)C2=O 31.4%, Cc1ccc(C(=O)O)cc1-c1ccc(C=C2C(=O)c3ccccc3C2=O)o1 12.9%, O=C1C(=Cc2ccco2)C(=O)c2ccccc21 12.3%, CCN(CC)c1ccc(C(=O)O)cc1 -7.19%, O=C(O)c1ccc2c(c1)C(=O)N(Cc1ccco1)C2=O -0.17%, O=C(CN(Cc1ccccc1)C(=O)c1csnn1)NCc1ccc2c(c1)OCO2 -2.73%, CCOc1ncccc1C(=O)OCCCC(=O)c1ccc(Br)cc1 2.15%, COc1ccc(-n2c(-c3ccc(Cl)cc3Cl)n[nH]c2=S)c(OC)c1 -9.67%, COc1cccc(NC(=S)N(CCc2c(C)[nH]c3ccccc23)Cc2cccs2)c1 6.48%, COc1ccc(C(=O)Nc2ccc(C(=O)Nc3nccs3)cc2)cc1[N+](=O)[O-] 10%, Fc1ccc(C2=Nc3cccc4cccc(c34)N2)cc1 16.5%, CC1=Nc2cccc3cccc(c23)N1 -4.86%, CCOC(=O)C1CCCN(C(=O)Nc2ccccc2)C1 (centres undefined) 0.14%, O=C(Nc1ccccc1)NC1(C(=O)N2CCC(O)CC2)CCCCC1 5.54%, CCOC(=O)C1CCCN(C(=O)C2CCN(C(=O)Nc3ccccc3)CC2)C1 (centres undefined) 4.05%, OC1CCN(C(=S)Nc2ccc(Oc3ccccc3)cc2)CC1 -10.8%, CCCOCC(O)CCc1n[nH]c(=S)n1-c1ccccc1 (centres undefined) -1.65%, Cc1ccc(C(=O)COc2ccc3ccc(=O)oc3c2)cc1 8.86%, Cc1cc(C)n(C(=O)c2ccc(NC(=O)C3COc4ccccc4O3)cc2)n1 (centres undefined) -9.3%, CC(C)c1onc(C(=O)N2CCN(Cc3ccccc3)CC2)c1[N+](=O)[O-] -1.76%, Nc1nc(SCc2ccccc2)c2[nH]cnc2n1 5.48%, CNc1ncnc(Sc2nc(N)nc3nc[nH]c23)c1[N+](=O)[O-] -4.52%, COC(=O)c1ccc(/C=C/C(=O)O)cc1 14.6%, COC(=O)c1ccc(C(=O)OC)c(NC(=O)COC(=O)c2ccc(OC)c(OC)c2OC)c1 -0.19%, COC(=O)c1ccc2c(c1)C(=O)/C(=C/c1ccc(O)cc1)O2 30.8%, COc1ccc(/C=N/Nc2ccc(C(=O)O)cc2)c(OC)c1OC 5.84%, C[N+]1=C(/C=C/Nc2ccccc2Cl)C(C)(C)c2ccccc21 -5.94%, COC(=O)c1ccc2nc(C)c(C)nc2c1 2.34%, COC(=O)c1cn(Cc2ccccn2)c(=O)c2ccccc12 1.41%, O=C(Nc1ccc(N2CCN(C(=O)c3ccccc3)CC2)cc1)c1cccnc1 4.32%, CCn1cc(C(=O)OCC(=O)Nc2ccc(C(C)C)cc2)c(=O)c2ccc(C)nc21 3.76%, CC(Sc1nnnn1-c1ccc(O)cc1)C(=O)NNC(=O)c1ccc(F)cc1 (centres undefined) 2.11%, O=C(NCCN1C(=O)S/C(=C/c2ccccc2)C1=O)C1CC(=O)N(Cc2ccccc2)C1 (centres undefined) 7.02%, Cc1c(C)n(CC(O)CNc2ccccc2)c2ccccc12 (centres undefined) 20.8%, Cc1c(C)n(CC(O)CNCCO)c2ccccc12 (centres undefined) 18.2%, CN1CC(=O)N/C1=N\C(=O)Nc1ccc2c(c1)N(C)C(=O)CS2 2.74%, COc1cc(/C=C/C(=O)OCC(=O)NC(=O)NC(C)(C)C)cc(OC)c1OC 8.1%, COc1ccc(/C=C/C(=O)OCC(=O)NC(=O)NC(C)(C)C)cc1 2.69%, COc1cc(/C=C/C(=O)OCC(=O)NC(=O)NC(C)C)ccc1OCC#N 0.8%, COc1cc(/C=C/C(=O)OCC(=O)NC(=O)NC(C)C)cc(OC)c1OC 6.89%, O=C1c2ccccc2NC(c2ccc([N+](=O)[O-])cc2)N1O (centres undefined) 4.29%, O=S(=O)(Nc1cccc(S(=O)(=O)N2CCOCC2)c1)c1ccc(Cl)s1 -0.61%, CCc1nc2sccc2c(=O)n1N -1.25%, O=C(CNC(=O)c1ccccc1)NCCc1ccc(O)c(O)c1 10.9%, CCN(Cc1ccccc1)Cc1ccc(OCc2ccccc2)c(OC)c1 10.8%, CCN(Cc1ccncc1)Cc1ccc(Br)cc1 28%, COc1ccc(CNCc2ccncc2)c(OC)c1 5.34%, CCN(Cc1ccncc1)Cc1cn[nH]c1-c1ccc(OC)cc1F -2.02%
